# Laboratory results as given in the supplement of paper PMC7156485.
# ± gives the standard deviation of the averaged measurements.
# Test system: HCC1569
# Test: cell number relative to DMSO (% of DMSO); higher = more cells (less growth inhibition / toxicity)
# Conditions: concentration: 10 µM; 24 h
# In short: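 HCC1569 and TDF cells (800 per well, 384-well plates, RPMI with 10% FBS) were treated with compounds at 10 µM for 24 h at 37 °C, in triplicate. Cells were fixed in 3.7% formaldehyde and stained with a rabbit anti-H1.0 antibody, an AlexaFluor 647 secondary and DAPI; six fields per well were imaged at ×10. H1.0 nuclear intensity or cell number is expressed as percent of the plate DMSO control, taking the median of replicates. HCC1569 values were smoothed for positional effects.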
# 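Also: TDF denotes transformed human dermal fibroblasts of mesenchymal origin.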
row,Compound,cell number
1,c1cc(OCCN2CCCCC2)cc(-c2n[nH]c3ccc(-c4ncn[nH]4)cc23)c1,88.3
2,Cc1ccccc1C(=O)c1ccc(Nc2ccc(Br)cc2N)cc1Cl,97.3
3,"Nc1cccc(-c2cc3c(Oc4cccc(O)c4)ncnc3[nH]2)c1 [GSK3b Inhibitor XII, TWS119]",60.2
4,CCCNC(=O)NS(=O)(=O)c1ccc(Cl)cc1 [Chlorpropamide],101
5,CCCCCC=CCC=CCC=CCC=CCCCC(=O)OC(CO)COC(=O)CCCCCCCCCCCCCCCCC (stereo not given) [1-Stearoyl-2-arachidonoyl-glycerol],100
6,CCCCCC=CCC1OC1C=CC(O)CC=CCCCC(=O)O (stereo not given) [Hepoxilin A3],107
7,CS(=O)(=O)c1ccc(C(O)C(COC(=O)CN)NC(=O)C(Cl)Cl)cc1 (stereo not given) [Thiamphenicol glycinate],105
8,"O=C1Nc2ccc(Cl)cc2C1=Cc1cc(Cl)c(O)c(Cl)c1 [PKR Inhibitor, Negative Control]",101
9,CCN(CC)C(C)C(=O)N1c2ccccc2Sc2ccccc21.Cl (stereo not drawn) [10-(alpha-Diethylaminopropionyl)-phenothiazine hydrochloride],93.7
10,NC(CS(=O)O)C(=O)O [L-Cysteinesulfinic Acid],102
11,CCCn1c(=O)[nH]c(=O)c2[nH]cnc21 [3-n-Propylxanthine],104
12,CN1CCC(=C2c3ccccc3CC(=O)c3sccc32)CC1.O=C(O)C=CC(=O)O [Ketotifen fumarate],101
13,COC(=O)N=NC=C1C=[N+]([O-])c2ccccc2N1O [Carbadox],104
14,CCC(=O)c1ccc2c(c1)N(CCCN(C)C)c1ccccc1S2.Cl [Propionylpromazine hydrochloride],97.4
15,Nc1ccccc1NC(=O)CCCCCCC(=O)Nc1ccccc1 [N~1~-(2-aminophenyl)-N~8~-phenyloctanediamide],98.8
16,CCCCCC=CCC=CC=CC=CC(O)C(O)CCCC(=O)O (stereo not given),99.8
17,O=C(NO)c1cccc(C(=O)NCCc2ccccc2)c1 [N1-hydroxy-N3-phenethylisophthalamide],105
18,CC1(C)SC2C(NC(=O)COc3ccccc3)C(=O)N2C1C(=O)[O-] (stereo not given) [Pencillin V],100
19,COc1ccc2c(c1)CC[C@@H]1[C@@H]2CC[C@]2(C)[C@@H](NCCCCCCN3C(=O)C=CC3=O)CC[C@@H]12.O,97.6
20,CC(C)c1cccc(C(C)C)c1N1C(=O)c2ccc(O)cc2C1=O,60.4

row,Compound,cell number
1,NS(=O)(=O)Cc1noc2ccccc12 [Zonisamide],101
2,CN(C)CCC(CSc1ccccc1)Nc1ccc(S(=O)(=O)NC(=O)c2ccc(N3CCN(Cc4ccccc4-c4ccc(Cl)cc4)CC3)cc2)cc1[N+](=O)[O-] (stereo not given),30.5
3,O=C(Nc1cccc(C(F)(F)F)c1)Nc1cc(S(=O)(=O)NC2CC2)ccc1-c1ccsc1,91.2
4,Nc1ncnc2c1nc(Sc1ccc(Cl)cc1)n2C1OC2COP(=O)([O-])OC2C1O.[Na+] (stereo not given) [8-(4-Chlorophenylthio)-cAMP sodium],104
5,CCCCCC=CCC=CC=CC=CC(SCC(N)C(=O)O)C(O)CCCC(=O)O (stereo not given) [Leukotriene E4],103
6,CC[C@@]1(O)C(=O)OCc2c1cc1n(c2=O)Cc2cc3c(CN(C)C)c(O)ccc3nc2-1,61.3
7,N[C@@H](Cc1cc(I)c(Oc2cc(I)c(O)c(I)c2)c(I)c1)C(=O)O [L-thyroxine],103
8,CCCCCCCCCCCCCCCCOCC(COP(=O)([O-])OCC[N+](C)(C)C)OC(=O)NC (stereo not given),103
9,OC(CS)C(O)CS (stereo not given),103
10,COc1cc2ncnc(Nc3ccc(O)c(Br)c3)c2cc1OC [JAK3 Inhibitor II],88.7
11,CC12CCC3c4ccc(O)cc4CCC3C1CCC2O (stereo not given) [Estradiol],94.6
12,CCC1=C(C)CN(C(=O)NCCc2ccc(S(=O)(=O)NC(=O)NC3CCC(C)CC3)cc2)C1=O (stereo not given) [Glimepiride],102
13,Cl.O=c1n(CCCN2CCN(c3cccc(Cl)c3)CC2)nc2ccccn12 [Trazodone hydrochloride],102
14,CC(=O)OC1CC2(C)C(CC(O)C3C4(C)CCC(O)C(C)C4CCC32C)C1=C(CCC=C(C)C)C(=O)[O-].[Na+] (stereo not given) [Fusidic acid sodium],105
15,Cc1cc(C2CCCCC2)n(O)c(=O)c1.NCCO [Ciclopirox ethanolamine],78.7
16,COc1ccc(-c2cc(C(O)C3CCCCN3)c3ccccc3n2)cc1.Cl.Cl (stereo not given),68.2
17,Cc1scc2c1N(C(=O)CN1CCN(C)CC1)c1ccccc1NC2=O.Cl.Cl [Telenzepine.2HCl],101
18,CN=C(NC#N)NCCSCc1nc[nH]c1C [Cimetidine],102 ± 1.8
19,"O=Nc1ccc2oc(=O)ccc2c1 [6-Nitroso-1,2-benzopyrone]",100
20,Nc1ccc(S(=O)(=O)Nc2ccnn2-c2ccccc2)cc1 [Sulfaphenazole],107
